37 compounds from PubChem BioAssay (NCI) can be followed below.

About 79,000 compounds went through this panel and 15% of them were active in at least one assay; those are over-represented in the sample as a whole. Values without a mark were called inactive. Activity calls are given as the source filed them. Cut-off read from the data, not from the text of the source: active = growth inhibition above about 70%; inactive = the rest.

The nature of assay [1]: NCI Yeast Anticancer Drug Screen. Data for the rad50 strain (AID 155).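 Note: 0% = growth of vehicle-only cultures of the same strain.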 Conditions: S. cerevisiae rad50 strain growth inhibition; at 50.0 µM; stronger effect = higher value. The procedure, abridged: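 Growth of the mutant yeast was measured after compound exposure and referenced to vehicle-treated cultures.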
Assay [2] can be described thus: NCI Yeast Anticancer Drug Screen. Data for the mec2-1 strain (AID 157). Particulars: S. cerevisiae mec2-1 strain, at 50.0 µM, stronger effect = higher value. In outline: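 Using mec2-1 yeast: add compound, measure growth, express inhibition versus vehicle-treated cultures.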
The nature of assay [3]: NCI Yeast Anticancer Drug Screen. Data for the sgs1 mgt1 strain (AID 161).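 Note: 0% = growth of cultures given vehicle only.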 Conditions: S. cerevisiae sgs1 mgt1 strain, at 50.0 µM, stronger effect = higher value. The procedure, abridged:
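Growth of a repair-deficient yeast mutant was monitored after compound treatment and expressed as inhibition relative to vehicle-treated cultures.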

Assay [4] is described as follows: NCI Yeast Anticancer Drug Screen. Data for the cln2 rad14 strain (AID 165).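 Note: 0% = growth equal to vehicle treated cultures.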 Conditions: S. cerevisiae cln2 rad14 strain, at 50.0 µM, stronger effect = higher value. The procedure, abridged:
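Yeast strain cln2 rad14, bearing defects in cell cycle control and DNA repair, serves as the test system; values reflect growth inhibition compared with vehicle.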

A short description of assay [5]: NCI Yeast Anticancer Drug Screen. Data for the bub3 strain (AID 167). Conditions: S. cerevisiae bub3 mutant strain, at 50.0 µM, stronger effect = higher value. The procedure, abridged: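 Whole-cell yeast assay. The mutant strain was incubated with compounds, and growth inhibition was determined by comparison with vehicle-treated cells.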
Assay [6] is described as follows: NCI Yeast Anticancer Drug Screen. Data for the mlh1 rad18 strain (AID 175). Conditions: S. cerevisiae mlh1 rad18 strain growth inhibition; at 50.0 µM; stronger effect = higher value. The procedure, abridged: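 Steps: expose repair-defective yeast to compound; measure growth; express inhibition against vehicle-treated controls.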

With `O=C(Nc1c(C(=O)NC2CCCCC2)[nH]c(=O)[nH]c1=O)c1ccc(Cl)cc1`, the growth inhibition in assay [1] is -18.8%; in assay [2] it was -1.35%; in assay [3], -19.4%; in assay [4] it was 2.85%; in assay [5], -0.25%; in assay [6], 5.5%.
Turning to `O=[N+]([O-])c1cc(Cl)ccc1NC(Nc1ccc(Cl)cc1[N+](=O)[O-])C(Cl)(Cl)Cl`, the growth inhibition in assay [1] is 44.5%; in assay [2], 10.1%; in assay [3], 28.4%; in assay [4] it was -31.9%; in assay [5], 3.6%; in assay [6], 35.8%.
As to `COC1=C(C(=O)c2ccc(OC)c(OC)c2)COC1=O`, the growth inhibition in assay [1] was -8.4%; in assay [2], -13.3%; in assay [3], -4.5%; in assay [4], -4.4%; in assay [5], 31.4%; in assay [6] it was 7.15%.
Turning to `Cc1c2oc3c(C)ccc(C(=O)NCCc4ccco4)c3nc-2c(C(=O)NCCc2ccco2)c(N)c1=O`, the growth inhibition in assay [1] is 39.5%; in assay [2] it was 7.85%; in assay [3], 12.8%; in assay [4], 15.7%; in assay [5], 0.75%; in assay [6] it was 44.4%.
Take `CC(=O)/C=C(\O)c1c(C)[nH]c2ccccc12`: the growth inhibition was -16% in assay [1]; 9% in assay [2]; -3.95% in assay [3]; -41.4% in assay [4]; -11.9% in assay [5]; -5.95% in assay [6].
`COc1ccc(NNc2ccc(OC)cc2)cc1`: the growth inhibition in assay [1] is 0.95%; in assay [2], 7.65%; in assay [3], -4.7%; in assay [4], 17.9%; in assay [5], -5.1%; in assay [6], -9.5%.
Regarding `OCC1CCCC1`, the growth inhibition in assay [1] is 12.3%; in assay [2], -18.4%; in assay [3], -0.05%; in assay [4] it was -2.95%; in assay [5], -1.5%; in assay [6], 9.7%.
On to `FC(F)/C=C\c1ccccc1`, for which the growth inhibition is 8.85% in assay [1]; -4.55% in assay [2]; -10.4% in assay [3]; -19.8% in assay [4]; -16.9% in assay [5]; 6.9% in assay [6].
With `COC1CCC2(C)C3CCC4C(=CCC5C(C)(C)C(=O)CCC45C)CC3(C)CCC2C1(C)C` (configuration not stated), the growth inhibition in assay [1] was 16.3%; in assay [2], -11.3%; in assay [3], -8.55%; in assay [4] it was -12.8%; in assay [5] it was -2.2%; in assay [6] it was -12.1%.
For the compound `Cc1cn(C2CC3OP(=O)(OCc4ccccc4)OCC3O2)c(=O)[nH]c1=O` (configuration not stated), the growth inhibition in assay [1] is 5.35%; in assay [2], 7.1%; in assay [3], 16.1%; in assay [4], 7.25%; in assay [5], 8%; in assay [6], 4.15%.
On to `CC(C)O[Si](OC(C)C)(OC(C)C)OC(C)C`, for which the growth inhibition was 13.2% in assay [1]; -16.1% in assay [2]; -8.7% in assay [3]; -3.25% in assay [4]; 9.9% in assay [5]; 2.6% in assay [6].
`COC(=O)/C(=C\c1ccccc1N)c1cc2c(cc1Br)OCO2`: the growth inhibition in assay [1] is 84.2% (active); in assay [2], 40.2%; in assay [3], 82.4% (active); in assay [4], 41.4%; in assay [5], 44.3%; in assay [6], 68.1%.
For the compound `C=C(C)[C@@H]1CC[C@]2(C)CC[C@]3(C)[C@H](CC[C@@H]4[C@@]5(C)CC[C@H](O)C(C)(C)[C@@H]5CC[C@]43C)[C@@H]12`, the growth inhibition was -2.75% in assay [1]; -4.95% in assay [2]; -11.3% in assay [3]; -10.4% in assay [4]; -6.05% in assay [5]; -11.3% in assay [6].
Take `COC(=O)c1cc(-c2ccncc2)[nH]c(=O)c1C#N`: the growth inhibition in assay [1] was -5.05%; in assay [2] it was -32.1%; in assay [3], -33.9%; in assay [4], -18.1%; in assay [5], -15.2%; in assay [6] it was -19.9%.
Consider `CCOC(=O)Cn1cnc2sc3c(c2c1=O)CCCC3`, for which the growth inhibition in assay [1] is 13.4%; in assay [2], 21.1%; in assay [3] it was 30.6%; in assay [4], 28.7%; in assay [5] it was 19.4%; in assay [6] it was 35.9%.
Consider `Cn1nnc(CCCl)n1`, for which the growth inhibition is -5.35% in assay [1]; -5.1% in assay [2]; -8.15% in assay [3]; -36.9% in assay [4]; 16.8% in assay [5]; 5.5% in assay [6].
On to `CN(C)C(=O)C(NCCO)c1ccccc1` (configuration not stated), for which the growth inhibition in assay [1] is -12.6%; in assay [2], -20.4%; in assay [3], -11.2%; in assay [4], -27.8%; in assay [5] it was 14%; in assay [6], 0.3%.
As to `O=C(Nc1ccc(Cl)cc1)c1ccc(Cl)cc1Cl`, the growth inhibition in assay [1] was -11.8%; in assay [2], 10.7%; in assay [3] it was -2.5%; in assay [4], -39.1%; in assay [5], 13.7%; in assay [6], -0.15%.
Regarding `CCOC(=O)C1(Br)C(c2ccccc2)NC(=O)NC1(C)Br` (configuration not stated), the growth inhibition in assay [1] was 9.15%; in assay [2], -12.2%; in assay [3], 0.6%; in assay [4], 12.8%; in assay [5] it was -1.75%; in assay [6] it was -14.6%.
For `CC1CCC(=O)NCCCCC(=O)N1` (configuration not stated), the growth inhibition in assay [1] was 22.9%; in assay [2], 1.85%; in assay [3], 25.3%; in assay [4], 15.6%; in assay [5], 3.45%; in assay [6] it was 26.6%.
Regarding `CN(C)CCCNC(=O)N/N=C\c1cccc2ccccc12`, the growth inhibition was -2.9% in assay [1]; -24% in assay [2]; -17.4% in assay [3]; 14.8% in assay [4]; -4% in assay [5]; -6.45% in assay [6].
For `Cc1cc(=S)cc(C)[nH]1`, the growth inhibition in assay [1] was 17.1%; in assay [2] it was 5.5%; in assay [3], 11.3%; in assay [4], 2.1%; in assay [5] it was 0.45%; in assay [6] it was 33.4%.
As for `COC1(C)CNCC(C)(C)NC(=O)C(C)(OC)CNCC(C)(C)NC1=O` (configuration not stated), the growth inhibition was -10.9% in assay [1]; 2.1% in assay [2]; -20.7% in assay [3]; -17% in assay [4]; -32.5% in assay [5]; -19.6% in assay [6].
Turning to `O=[N+]([O-])c1cc(Cl)cc2c1nc(NCCCO)c1ccccc12`, the growth inhibition was -0.8% in assay [1]; 7.35% in assay [2]; -0.3% in assay [3]; -7.95% in assay [4]; -7.65% in assay [5]; 27.9% in assay [6].
Consider `Cc1ccc(Cl)cc1NC(=O)Oc1ccccc1C(=O)OCc1ccccc1`, for which the growth inhibition in assay [1] was -31.9%; in assay [2], -1.55%; in assay [3] it was 18.5%; in assay [4], -37.3%; in assay [5] it was 20.2%; in assay [6] it was 19.9%.
`Cc1cnccc1P(=O)(O)O`: the growth inhibition in assay [1] is 13.7%; in assay [2] it was -4.8%; in assay [3], 6.7%; in assay [4], -21.7%; in assay [5], -3.55%; in assay [6] it was 5.65%.
Consider `C=C(C)COc1c(C)c(C)c(OCC(C)C)c(C)c1C`, for which the growth inhibition in assay [1] was -4.35%; in assay [2] it was 9.75%; in assay [3], -0.75%; in assay [4] it was -8.75%; in assay [5], 3.2%; in assay [6], -10.9%.
On to `CCOC(=O)NC(Nc1ccc(C(=O)O)cc1)(C(F)(F)F)C(F)(F)F`, for which the growth inhibition in assay [1] is -5.75%; in assay [2], -10.8%; in assay [3], -38.5%; in assay [4] it was 18.6%; in assay [5], 4.65%; in assay [6], 11.4%.
On to `CCCCCCCCCCCCCCCC[N+](C)(C)CCNC(C)=O`, for which the growth inhibition was 99.2% (active) in assay [1]; 99.6% (active) in assay [2]; 99.7% (active) in assay [3]; 98.7% (active) in assay [4]; 99.2% (active) in assay [5]; 99.5% (active) in assay [6].
As to `CC1(C(=O)O)CCC(C(=O)Nc2ccccc2)C1(C)C` (configuration not stated), the growth inhibition in assay [1] was -11.2%; in assay [2] it was -20.6%; in assay [3], 5.05%; in assay [4], -0.35%; in assay [5], -13.1%; in assay [6], 1.9%.
`CC(Sc1nc2ccc(Cl)cc2[nH]1)C(=O)O` (configuration not stated): the growth inhibition in assay [1] was -11.8%; in assay [2], -4%; in assay [3] it was -0.9%; in assay [4], -16.9%; in assay [5], 12.9%; in assay [6], -3.85%.
Regarding `O=[N+]([O-])c1ccccc1S(=O)(=O)N1CCCc2cc(Cl)ccc21`, the growth inhibition in assay [1] was -3%; in assay [2], 4.15%; in assay [3], 9.45%; in assay [4] it was -12%; in assay [5], 20.6%; in assay [6], 13.4%.
With `Cc1cc2c(cc1C)[n+](=O)c(C(=O)CC(=O)C(=O)Nc1ccccc1C(C)C)c(C)n2[O-]`, the growth inhibition in assay [1] was -26.4%; in assay [2], -4.75%; in assay [3] it was -51.6%; in assay [4], 13.1%; in assay [5], -14.4%; in assay [6], -33.6%.
In the case of `C=CCN1/C(=C(\C#N)c2nc3ccccc3[nH]2)Sc2c1nc[nH]c2=O`, the growth inhibition in assay [1] is -51.6%; in assay [2], -27.9%; in assay [3], -32%; in assay [4], -32%; in assay [5], -32.9%; in assay [6], -49.8%.
Take `COc1cc2c(cc1OC)C1CCc3ccccc3CN1CC2` (configuration not stated): the growth inhibition in assay [1] was 0.7%; in assay [2] it was -25.5%; in assay [3], -6.85%; in assay [4] it was 8.95%; in assay [5] it was -15.8%; in assay [6], 3.15%.
As to `O=C(/C=C(/Nc1ccccc1)c1ccccc1)c1ccccc1`, the growth inhibition is 7.3% in assay [1]; 11.4% in assay [2]; 8.9% in assay [3]; 35.5% in assay [4]; 15.9% in assay [5]; 34.2% in assay [6].
For `N#C/C(=C\C1CCCC([N+](=O)[O-])C1)C1CCC([N+](=O)[O-])CC1` (configuration not stated), the growth inhibition in assay [1] is -0.55%; in assay [2], 5.3%; in assay [3], -7.15%; in assay [4], -6.5%; in assay [5], -5.05%; in assay [6], 2.85%.
